Test results from PubChem BioAssay (EPA / NIEHS).
Calls of active or inactive are those of the source. Rule for the calls: active = hit-call score of the fitted dose curve at least 0.9, where 1 is the maximum; inactive = score below 0.9.

read-out: Vascular endothelial growth factor receptor 2 (Homo sapiens) (UniProt P35968); assay: BSK_4H_VEGFRII: BioMAP Diversity Plus: 4H Assay for Vascular endothelial growth factor receptor 2 (VEGFR2) Biomarker Activity (AID 2283031); details: primary human endothelial cells (HUVEC); actives raise or lower the signal
Method: BSK_4H is a cell-based, multiplexed-readout assay that uses umbilical vein endothelium, a human vascular primary cell, with measurements taken at 24 hours after chemical dosing in a 96-well plate.BSK_4H_VEGFRII is an assay component measured in the BSK_4H assay. It measures VEGFRII antibody related to regulation of gene expression using ELISA technology.Data from the assay component BSK_4H_VEGFRII was analyzed into 1 assay endpoint. This assay endpoint, BSK_4H_VEGFRII, was analyzed with bidirectional fitting relative to DMSO as the negative control and baseline of activity. Using a type of binding reporter, gain or loss-of-signal activity can be used to understand changes in the signaling as they relate to the gene KDR. Furthermore, this assay endpoint can be referred to as a primary readout, because this assay has produced multiple assay endpoints where this one serves a signaling function. To generalize the intended target to other relatable targets, this assay endpoint is annotated to the kinase intended target family, where the subfamily is receptor tyrosine kinase.
The levels of cell surface (or secreted, indicated by the prefix "s") biomarker endpoints were measured by ELISA. Overt cytotoxicity to cells in confluent adherent cultures (all systems other than the BT system) was assessed by measuring total protein levels using sulforhodamine B (SRB) staining in parallel cultures at the time of biomarker measurements, indicated as SRB endpoints. For proliferation assays for adherent cell types, individual cell types are cultured at sub-confluence and relative cell numbers quantified by SRB staining at time points optimized for each system (48 h: 3C and CASM3C systems; 72 h: BT and HDF3CGF systems; 96 h: SAg system). SRB was performed by staining cells with 0.1% SRB after fixation with 10% TCA and reading wells at 560 nm.Viability and proliferation of PBMC (T cells) was quantified by Alamar Blue reduction for the SAg and BT systems. For PBMC viability (referred to as PBMC Cytotoxicity within the assay endpoint names), cells were plated (75,000/well in a 96-well plate) and then chemical samples added for 1 h before addition of activators, SEB and TSST-1 (20 ng/mL final concentration each). Cells were incubated for 90 h. Then, Alamar Blue (20 uL/well) (Invitrogen, Cat DAL1100) was added for 6 h, and the plates were read with a fluorescence microplate reader at 546/580 nm (excitation/emission). For PBMC proliferation, cells were plated and activated as above but incubated for only 16 h prior to addition of Alamar Blue. Plates were read after 6 h.

Structure (SMILES) | outcome | AC50
CCCCCCCCCCCCCCCCCC(=O)OCC(CC)CCCC (stereo not given) | inactive | –
Cc1ccc(O)c(C(C)(C)C)c1 | inactive | –
CC[Si](OC(C)=O)(OC(C)=O)OC(C)=O | inactive | –
Cc1ccc(Nc2ccc(O)c3c2C(=O)c2ccccc2C3=O)cc1 | inactive | –
Nc1cc([N+](=O)[O-])ccc1O | inactive | –
CCCCCCCCCC=O | inactive | –
Nc1cc([N+](=O)[O-])ccc1Cl | inactive | –
CCC(=O)OCc1ccccc1 | inactive | –
C=C(C)C(=O)O[C@H]1C[C@@H]2CC[C@@]1(C)C2(C)C | – | 5.29 µM (active)
CCCCC/C=C/C=C/C=O | – | 20 µM (active)
OC[C@H]1O[C@H](O[C@]2(CCl)O[C@H](CCl)[C@@H](O)[C@@H]2O)[C@H](O)[C@@H](O)[C@H]1Cl | inactive | –
Cc1cc(C2(c3cc(C)c(O)cc3C)OS(=O)(=O)c3ccccc32)c(C)cc1O | inactive | –
CC(=O)Nc1ccccc1O | inactive | –
CCCCC(CC)COC(=O)/C=C\C(=O)OCC(CC)CCCC (stereo not given) | inactive | –
N#Cc1ccc(CC(=NNC(=O)Nc2ccc(OC(F)(F)F)cc2)c2cccc(C(F)(F)F)c2)cc1 | inactive | –
c1ccc2sc(SN(C3CCCCC3)C3CCCCC3)nc2c1 | – | 5.07 µM (active)
CC(=O)/C=C/C1=C(C)CCCC1(C)C | inactive | –
NCCNCCN | inactive | –
O=C(O)c1cn(C2CC2)c2cc(N3CCNCC3)c(F)cc2c1=O | inactive | –
CC(=O)OCCC(C)CC(C)(C)C (stereo not given) | inactive | –

Structure (SMILES) | outcome | AC50
C#C[C@]1(O)CC[C@H]2[C@@H]3CCC4=Cc5oncc5C[C@]4(C)[C@H]3CC[C@@]21C | inactive | –
O=C1CCCCCCCCCCCCCCO1 | inactive | –
CCCCC(CC)COCCC#N (stereo not given) | inactive | –
OC1OC[C@@H](O)[C@H](O)[C@H]1O (stereo not given in full) | inactive | –
C[C@H]1C[C@@H]2[C@H]([C@@H](O)C[C@@]3(C)[C@H]2CC[C@]3(O)C(=O)CO)[C@@]2(C)C=CC(=O)C=C12 | inactive | –
COC(=O)c1ccc(C)cc1 | inactive | –
O=C(O)c1ccc([N+](=O)[O-])cc1 | inactive | –
Cc1ccc2n[nH]nc2c1 | inactive | –
C=CCOC(=O)CCC1CCCCC1 | inactive | –
CC(C)(COC(=O)c1ccccc1)COC(=O)c1ccccc1 | – | 28.4 µM (active)
O=P(c1ccccc1)(c1ccccc1)c1ccccc1 | inactive | –
C=C[Si](OCC)(OCC)OCC | inactive | –
CCCCCCCCC=O | inactive | –
CCc1c(C)cc(N)c(CC)c1N | inactive | –
O=C(O)c1cn(-c2ccc(F)cc2)c2cc(N3CCNCC3)c(F)cc2c1=O | inactive | –
CC(C)c1ccc(C(C)C)cc1 | – | 33.3 µM (active)
CC(=O)O[C@]1(C(C)=O)CC[C@H]2[C@@H]3C[C@H](C)C4=CC(=O)CC[C@]4(C)[C@H]3CC[C@@]21C | inactive | –
CC1COc2ccccc2N1C(=O)C(Cl)Cl (stereo not given) | inactive | –
O=C(O)C[C@H](O)C[C@H](O)/C=C/c1c(C2CC2)nc2ccccc2c1-c1ccc(F)cc1 | inactive | –
CNC[C@H](O)c1cccc(O)c1 | inactive | –
